Experimental data from PubChem BioAssay (NCI).
“And” between values parts separate entries of the source, which are not always exact repeats. Equal entries are not always repeated. About 83,000 compounds went through this panel and 20% of them were active in at least one assay; those are over-represented in the sample as a whole.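 The endpoint reported here, percent growth, reads 100 for growth as untreated, 0 for no net growth and -100 for all cells dead.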 The source made the active and inactive calls. Rule for the calls: active = growth percent below 10; inactive = the rest.

Columns and labels:
Assay in all cases: NCI-60 one-dose screen, 48 h (100 = growth as untreated, 0 = no growth, -100 = all killed)
Conditions in all cases: 10 µM unless noted
[1] = tested on: SK-MEL-2 melanoma
[2] = tested on: EKVX NSCLC
[3] = tested on: SN12C renal
[4] = tested on: UO-31 renal
[5] = tested on: TK-10 renal
[6] = tested on: ACHN renal
[7] = tested on: CAKI-1 renal
[8] = tested on: A498 renal
[9] = tested on: CCRF-CEM leukemia
[10] = tested on: MOLT-4 leukemia
[11] = tested on: SR leukemia
[12] = tested on: RPMI-8226 leukemia
[13] = tested on: OVCAR-8 ovarian
[14] = tested on: OVCAR-5 ovarian
[15] = tested on: OVCAR-4 ovarian
[16] = tested on: SK-OV-3 ovarian
[17] = tested on: IGROV1 ovarian
[18] = tested on: OVCAR-3 ovarian
[19] = tested on: HS 578T breast
[20] = tested on: NCI/ADR-RES ovarian

SMILES	growth [1]	growth [2]	growth [3]	growth [4]	growth [5]	growth [6]	growth [7]	growth [8]	growth [9]	growth [10]	growth [11]	growth [12]	growth [13]	growth [14]	growth [15]	growth [16]	growth [17]	growth [18]	growth [19]	growth [20]
O=C(CN1CCN(c2cc3c(cc2F)c(=O)c(C(=O)O)cn3C2CC2)CC1)Nc1ccc(Cl)cc1	94.8% (inactive) and 106% (inactive)	93.4% (inactive) and 92.3% (inactive)	90.1% (inactive) and 90.6% (inactive)	7.15% (active) and 16% (inactive)	86.1% (inactive) and 127% (inactive)	53.2% (inactive) and 84.4% (inactive)	67.2% (inactive) and 77.6% (inactive)	68.6% (inactive) and 45.8% (inactive)	77.4% (inactive) and 92.6% (inactive)	96.5% (inactive) and 92.7% (inactive)	71.1% (inactive) and 71.4% (inactive)	72.2% (inactive)	78.8% (inactive) and 95% (inactive)	105% (inactive) and 96% (inactive)	85.3% (inactive) and 83.2% (inactive)	63.4% (inactive) and 82.2% (inactive)	93.8% (inactive) and 97.3% (inactive)	94.4% (inactive) and 102% (inactive)	87.7% (inactive) and 93.6% (inactive)	101% (inactive) and 96.9% (inactive)
COc1cc2c(c(OC)c1OC)-c1ccc(OC)c(=O)cc1[C@@H](NC(C)=O)CC2	-1.11% (active) and 20.8% (inactive) and 30.7% (inactive)	42.2% (inactive) and 34.6% (inactive) and 35.8% (inactive)	35.3% (inactive) and 25.5% (inactive) and 46.8% (inactive)	35.8% (inactive) and 44% (inactive) and 21.2% (inactive)	61.7% (inactive) and 52.7% (inactive)	27.8% (inactive) and 27.2% (inactive) and 30.5% (inactive)	36.5% (inactive) and 21% (inactive) and 20.3% (inactive)	-0.067% (active) and 15.5% (inactive)	8.93% (active) and 21.5% (inactive) and 3.02% (active)	7.82% (active) and 6.6% (active) and 6.73% (active)	4.98% (active) and 2.6% (active) and 5.4% (active)	9.21% (active) and 2.34% (active)	10.3% (inactive) and 14.4% (inactive)	47.5% (inactive) and 20.8% (inactive) and 31.2% (inactive)	48.4% (inactive) and 57.7% (inactive) and 56.4% (inactive)	13.8% (inactive) and 25.8% (inactive) and 36.1% (inactive)	16.5% (inactive) and 15.3% (inactive)	-57.4% (active) and -0.335% (active) and -49% (active)	42.6% (inactive) and -0.967% (active) and 55.1% (inactive)	0.46% (active) and 8.85% (active) and -20.9% (active)
COc1c(/C(C)=N/N=c2sc(C(C)=O)nn2-c2ccc(Cl)cc2)c(Oc2ccccc2)c(OC)c2occc12	111% (inactive) and 114% (inactive)	93.1% (inactive) and 99.8% (inactive)	104% (inactive) and 98.8% (inactive)	75.8% (inactive) and 72.3% (inactive)	124% (inactive) and 118% (inactive)	109% (inactive) and 101% (inactive)	82% (inactive) and 64.5% (inactive)	100% (inactive) and 77.1% (inactive)	106% (inactive)	103% (inactive) and 89.3% (inactive)	107% (inactive) and 104% (inactive)	107% (inactive) and 96.3% (inactive)	102% (inactive)	104% (inactive) and 97.7% (inactive)	102% (inactive) and 97.9% (inactive)	137% (inactive) and 107% (inactive)	102% (inactive) and 94.5% (inactive)	102% (inactive)	103% (inactive)	96.5% (inactive) and 99.7% (inactive)
c1ccc2c(CC3=NCCN3)cccc2c1	132% (inactive) and 110% (inactive)	113% (inactive) and 102% (inactive)	103% (inactive) and 107% (inactive)	97.6% (inactive) and 98.7% (inactive)	114% (inactive) and 108% (inactive)	102% (inactive) and 116% (inactive)	92.9% (inactive)	90.3% (inactive) and 81.4% (inactive)	99.8% (inactive)	113% (inactive) and 108% (inactive)	101% (inactive)	104% (inactive) and 97.2% (inactive)	98% (inactive) and 101% (inactive)	97.7% (inactive) and 108% (inactive)	108% (inactive) and 110% (inactive)	105% (inactive) and 107% (inactive)	108% (inactive) and 116% (inactive)	117% (inactive) and 116% (inactive)	107% (inactive) and 99.6% (inactive)	101% (inactive) and 105% (inactive)
Cc1cc(-c2ccc(NS(=O)(=O)c3ccccc3)c(C)c2)ccc1NS(=O)(=O)c1ccccc1	85% (inactive) and 102% (inactive)	61.5% (inactive) and 73.6% (inactive)	94.7% (inactive) and 98.4% (inactive)	66.7% (inactive) and 108% (inactive)	83.4% (inactive) and 109% (inactive)	81.2% (inactive) and 96.7% (inactive)	61.3% (inactive) and 98.8% (inactive)	90.8% (inactive) and 89.8% (inactive)	80.5% (inactive) and 86.6% (inactive)	41% (inactive) and 56.3% (inactive)	49.2% (inactive) and 59.7% (inactive)	53.7% (inactive) and 66.1% (inactive)	85.4% (inactive) and 95.8% (inactive)	126% (inactive) and 111% (inactive)	66.2% (inactive) and 99% (inactive)	102% (inactive) and 126% (inactive)	69.3% (inactive) and 117% (inactive)	90.1% (inactive) and 107% (inactive)	83.4% (inactive) and 92.6% (inactive)	86.1% (inactive) and 87.3% (inactive)
Cc1ccc(S(=O)(=O)NCN2C(=O)c3ccccc3C2=O)cc1	106% (inactive)	119% (inactive)	98% (inactive)	92.3% (inactive)	108% (inactive)	108% (inactive)	95.1% (inactive)	111% (inactive)	91% (inactive)	93.6% (inactive)	101% (inactive)	103% (inactive)	108% (inactive)	110% (inactive)	96.7% (inactive)	98.4% (inactive)	107% (inactive)	113% (inactive)	108% (inactive)	110% (inactive)
CCC(C)C1(C2CCCC2)NC(=O)NC1=O (stereo not given)	94.2% (inactive) and 129% (inactive)	108% (inactive) and 100% (inactive)	100% (inactive) and 96% (inactive)	86.3% (inactive) and 96.6% (inactive)	92.4% (inactive) and 118% (inactive)	111% (inactive) and 108% (inactive)	112% (inactive) and 94% (inactive)	108% (inactive) and 81.8% (inactive)	92.8% (inactive) and 107% (inactive)	91.2% (inactive) and 106% (inactive)	92% (inactive)	93.9% (inactive) and 106% (inactive)	108% (inactive) and 99.9% (inactive)	111% (inactive) and 105% (inactive)	102% (inactive)	99.7% (inactive) and 109% (inactive)	117% (inactive) and 119% (inactive)	106% (inactive) and 115% (inactive)	107% (inactive) and 103% (inactive)	109% (inactive) and 104% (inactive)
